Experimental data published in PubChem BioAssay AID1347165 (National Center for Advancing Translational Sciences (NCATS), 2019).
Hit rate of the full screen: of about 220,000 compounds, about 5,700 (2.6%) were called active. Roughly 18% stayed inconclusive and do not appear here. For the sample, actives were picked, then their nearest neighbours and some compounds at random. Unmarked numbers belong to inactive results. Calls come from the whole dose curve; as a rule, active = well fitted inhibition curve with a large enough effect; inconclusive = small, poorly fitted or top-dose-only effect; inactive = no such curve, though single readings can be large or run the other way.

Biological target: Lysine-specific demethylase 5B (Homo sapiens) (UniProt Q9UGL1)
Sequence (Q9UGL1 whole entry, looked up): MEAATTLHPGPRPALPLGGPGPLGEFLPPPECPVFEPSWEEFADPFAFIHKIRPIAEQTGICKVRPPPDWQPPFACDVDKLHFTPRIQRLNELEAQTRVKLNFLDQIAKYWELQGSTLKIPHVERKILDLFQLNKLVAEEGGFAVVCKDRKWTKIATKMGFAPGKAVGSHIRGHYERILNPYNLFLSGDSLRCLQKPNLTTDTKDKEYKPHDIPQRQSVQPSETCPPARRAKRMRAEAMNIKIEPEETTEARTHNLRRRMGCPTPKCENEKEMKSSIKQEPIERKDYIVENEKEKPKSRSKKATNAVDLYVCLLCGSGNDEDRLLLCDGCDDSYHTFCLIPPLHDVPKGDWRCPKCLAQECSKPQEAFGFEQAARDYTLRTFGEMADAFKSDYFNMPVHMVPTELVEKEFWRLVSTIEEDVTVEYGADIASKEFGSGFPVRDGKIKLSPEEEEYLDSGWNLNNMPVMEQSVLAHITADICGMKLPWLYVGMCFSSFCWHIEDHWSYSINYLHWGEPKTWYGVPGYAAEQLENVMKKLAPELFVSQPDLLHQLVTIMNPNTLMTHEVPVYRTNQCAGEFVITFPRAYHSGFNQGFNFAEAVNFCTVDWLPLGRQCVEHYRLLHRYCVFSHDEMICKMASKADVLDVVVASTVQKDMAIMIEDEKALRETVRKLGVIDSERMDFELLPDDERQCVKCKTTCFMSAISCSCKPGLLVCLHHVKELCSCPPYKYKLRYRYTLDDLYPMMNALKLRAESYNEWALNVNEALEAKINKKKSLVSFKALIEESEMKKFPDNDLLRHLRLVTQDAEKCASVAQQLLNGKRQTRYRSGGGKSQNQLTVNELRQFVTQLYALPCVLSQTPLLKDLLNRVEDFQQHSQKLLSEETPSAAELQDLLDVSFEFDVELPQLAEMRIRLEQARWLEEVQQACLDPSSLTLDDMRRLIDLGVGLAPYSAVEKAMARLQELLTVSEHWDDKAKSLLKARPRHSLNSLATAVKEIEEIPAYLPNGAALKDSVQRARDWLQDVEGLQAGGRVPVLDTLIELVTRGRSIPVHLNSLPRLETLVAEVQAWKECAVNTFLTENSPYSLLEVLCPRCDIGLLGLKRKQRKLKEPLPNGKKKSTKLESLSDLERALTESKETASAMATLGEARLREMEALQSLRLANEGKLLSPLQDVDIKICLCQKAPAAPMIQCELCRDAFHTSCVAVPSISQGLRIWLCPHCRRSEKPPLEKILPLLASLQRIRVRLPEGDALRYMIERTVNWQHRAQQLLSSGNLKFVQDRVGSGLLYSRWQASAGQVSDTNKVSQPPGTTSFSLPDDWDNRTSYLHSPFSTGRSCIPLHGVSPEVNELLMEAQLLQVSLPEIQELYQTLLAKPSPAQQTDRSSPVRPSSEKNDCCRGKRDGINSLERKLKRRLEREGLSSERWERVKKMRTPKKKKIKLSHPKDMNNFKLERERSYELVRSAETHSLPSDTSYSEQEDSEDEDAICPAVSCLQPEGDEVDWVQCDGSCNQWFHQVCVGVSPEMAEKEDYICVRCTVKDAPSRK
Assay: Primary screen for KDM5B Histone Demethylases FDH-coupled qHTS; note: nearly all actives have a fitted effect of over 70% in size; for activity change, negative = inhibition: 0% is about no effect
Details: FDH-coupled NADH fluorescence (FDH is formaldehyde dehydrogenase); series mostly up to 57.7 µM; activity change, negative = inhibition: at the top concentration
Excerpt: Assay Submitter (PI): Qin Yan, Ph.D. (Yale University) and Xiaodong Cheng, Ph.D. (MD Anderson) This project was funded as part of the NCI NEXT Program and Chemical Biology Consortium (CBC) The histone demethylases, KDM5A and KDM5B catalyze the demethylation of lysine 4 on histone H3 (H3K4me3/2). They are overexpressed in a variety of cancers and have been implicated in cancer cell growth, metastasis, drug resistance, and tumor growth. KDM5A is amplified and overexpressed in breast and gastric cancer; and is translocated in leukemia. While KDM5B is highly expressed in human mammary tumors and breast cancer cell lines, but not in normal adult breast tissue. Moreover, knockdown of KDM5B leads to upregulation of tumor suppressor genes, including BRCA1. The goal of this project is to employ qHTS to identify selective small molecule inhibitors of KDM5A/B demethylase activity to better understand the role of KDM5 in cancer and to develop novel therapies. We employed an FDH-coupled assay previously reported by Sakurai et al. to monitor in vitro KDM5 demethylase activity. Compounds showing dose response inhibition are re-acquired, validated, and tested for non-specific interference with the formaldehyde dehydrogenase (FDH) counterscreen. True inhibitors are validated using an AlphaLisa secondary screen, which employs an H3K4(me2-1)-specific antibody to monitor demethylation of a biotin-tagged H3K4(me3) peptide substrate. Inhibitors are profiled against KDM4A and KDM6A AlphaLisa counterscreens to determine level of demethylase specificity; and against the TruHits counterscreen to eliminate non-specific inhibitory activity on the AlphaLISA detection method. Selective inhibitors identified from the primary and secondary screening are tested in cells using immunofluorescence to monitor global H3K4 tri-methylation as a measure of KDM5A/B inhibition. Early Translation Branch (ETB) National Center for Advancing Translational Sciences (NCATS), Rockville, MD National Institute of Health (NIH), Bethesda, Maryland [1] Sakurai, M et al. A miniaturized screen for inhibitors of Jumonji histone demethylases. Mol Biosyst. 2010 Feb;6(2):357-64. doi: 10.1039/b912993f. Epub 2009 Oct 8.
Materials: 1536-well Black, solid bottom, medium binding assay plate is purchased from Greiner Bio-one. The enzymes (KDM5B) and substrate (H3K4me3/2) are provided by the principal investigators. The buffer for this assay is composed of 50mM HEPES at pH 7.5 with 0.01% Tween-20. FDH coupled Demethylase qHTS protocol: Three microliter enzyme mix (buffer + 200nM KDM5BDeltaAP final concentration) is dispensed into the assay plate using the BioRAPTR Flying Reagent Dispenser (FRD; […]). Compound (at various final concentration) and control solution is pin transferred to the assay plate using the Kalypsys 1536-pin tool apparatus. The assay plate is incubated for 10 min at room temperature followed by addition of 1uL substrate mix (buffer + 100uM ascorbic acid, 50uM ferrous ammonium sulfate, 12.5uM H3K4Me3, 25uM a-ketoglutarate, 0.25 mM NAD+, 0.25 U/mL formaldehyde dehydrogenase using the FRD yielding a total reaction volume of 4 uL. Initial fluorescence (Read1) is detected using the PerkinElmer ViewLux plate reader equipped with 340 nm excitation and 450 nm emission filters. The final fluorescence (Read2) signal is obtained after 30 min of room temperature incubation. Delta RFU is calculated (Read2 - Read1) and is used to generated dose response curves.
Potency is the fitted concentration of half-maximal effect.

SMILES | Potency | activity change, negative = inhibition
COc1ccc(C(=O)NC[C@H]2C[C@@H]3CCN2C[C@@H]3c2cc(-c3ccccc3)nn2C)cc1 | – | -13% [at 86.2 µM]
Cc1nc(-c2ccc(C(F)(F)F)cc2)cc([C@H]2CN3CC[C@H]2C[C@@H]3CNC(=O)c2ccco2)n1 | – | -25.8%
CCOC(=O)c1c(C)n(Cc2ccccc2Cl)c2ccc(O)cc12 | – | -12%
Cc1ccc(C(=O)NC[C@H]2C[C@@H]3CCN2C[C@@H]3c2cc(-c3ccco3)nc(C)n2)cc1 | 39.8 µM (active) | –
O=C(Nc1ccc(Cl)cc1)N1C[C@@H]2C[C@H](C1)c1c(-c3ccccc3F)ccc(=O)n1C2 | – | -24.4%
CC1(C)NN1CCCCN1NC1(C)C (stereo not given) | – | -5.45%
COc1ccccc1-c1cc([C@H]2CN3CC[C@H]2C[C@@H]3CNC(C)=O)n(C)n1 | – | 28.8% [at 86.2 µM]
c1ccc(CCN2CCC3(CC2)OCCO3)cc1 | – | 2.44%
CC(C)(C)NC(=O)NC(=O)CCl | – | 21.6%
CN(C)C(=O)Oc1ccc2c(=O)c(-c3ccc(Br)cc3)c(C(F)(F)F)oc2c1 | – | 2.76%
Cn1nc(-c2cccs2)cc1[C@H]1CN2CC[C@H]1C[C@@H]2CNC(=O)Nc1ccccc1 | – | -16.6% [at 86.2 µM]
O=C(COc1ccccc1)N1C[C@@H]2C[C@H](C1)c1c(-c3ccccc3F)ccc(=O)n1C2 | – | -16.7% [at 86.2 µM]
Cc1ccc(CN2CCC3(CCNCC3)C2)c(O)c1 | – | -11.6%
Cc1ccc(C(=O)N2[C@H]3CC[C@@H]2c2cnc(-c4ccccc4)nc2C3)c(C)c1 | – | 15.1%
COc1ccc(-c2cc([C@H]3CN4CC[C@H]3C[C@@H]4COC(=O)NC(C)C)nc(C)n2)cc1 | 28.2 µM (active) | –
COc1cc2c(cc1Oc1cccc(N(C)C)c1)NC(=O)C21CCN(Cc2ccccn2)CC1 | – | 2.87%
Cc1ccc(NC(=O)N(Cc2ccc3c(c2)OCO3)C2CCN(Cc3ccccc3)CC2)cc1F | – | -10.8%
Cc1nc(-c2ccc(N(C)C)cc2)cc([C@H]2CN3CC[C@H]2C[C@@H]3CNC(=O)C2CCC2)n1 | 39.8 µM (active) | –

SMILES | Potency | activity change, negative = inhibition
CC(=O)Nc1ccc(-c2ccc3n(c2=O)C[C@H]2C[C@@H]3CN(C3CCN(C)CC3)C2)cc1 | 39.8 µM (active) | –
C=C[C@H]1CN2CC[C@H]1C[C@@H]2CNCc1ccc(C(F)(F)F)cc1 | – | 9.24% [at 86.2 µM]
COc1ccc(-c2cc([C@H]3CN4CC[C@H]3C[C@@H]4CNC(=O)C3CCCCC3)n(C)n2)cc1 | – | -16.3%
Cc1nc(-c2ccccc2)cc([C@H]2CN3CC[C@H]2C[C@@H]3CNC2CCOCC2)n1 | – | -26.8% [at 86.2 µM]
Cc1ccccc1-c1ccc2n(c1=O)C[C@H]1C[C@@H]2CN(C(=O)CSCC(=O)O)C1 | 39.8 µM (active) | –
Cc1nc(C)c(C(=O)N2[C@H]3CC[C@@H]2c2cnc(-c4ccccc4)nc2C3)s1 | – | -13.3%
O=C(c1ccncc1)N1C[C@@H]2C[C@H](C1)c1ccc(C3CCCCC3)c(=O)n1C2 | – | -13.2% [at 86.2 µM]
COC1CN(c2ccc(C)cc2)C12CCNCC2 (stereo not given) | – | 135%
COc1ccccc1-c1cc([C@H]2CN3CC[C@H]2C[C@@H]3CNC(=O)c2ccco2)nc(C)n1 | 31.6 µM (active) | –
COc1ccc(-c2cc([C@H]3CN4CC[C@H]3C[C@@H]4CNC(=O)C3CC3)n(C)n2)cc1OC | – | -11.5% [at 86.2 µM]
CCCS(=O)(=O)NC[C@H]1C[C@@H]2CCN1C[C@@H]2c1cc(-c2ccccc2)nc(C)n1 | – | 3.11% [at 86.2 µM]
COc1ccc(/C=C\[N+](=O)[O-])c(OC)c1 | – | -8.21%
O=C(Nc1ccccc1)N1C[C@@H]2C[C@H](C1)c1c(-c3ccc(Cl)cc3)ccc(=O)n1C2 | – | -29.4% [at 86.2 µM]
O=C(NC1CCCCC1)N1C[C@@H]2C[C@H](C1)c1c(-c3ccccc3F)ccc(=O)n1C2 | – | -3.18% [at 86.2 µM]
COc1ccccc1-c1cc([C@H]2CN3CC[C@H]2C[C@@H]3CNC(=O)c2ccco2)n(C)n1 | – | -4.06% [at 86.2 µM]
CCCS(=O)(=O)N1C[C@@H]2C[C@H](C1)c1ccc(-c3ccccc3C)c(=O)n1C2 | 39.8 µM (active) | –
O=C(Nc1ccc2n(c1=O)C[C@H]1C[C@@H]2CN(C(=O)c2ccccn2)C1)c1ccc(F)cc1 | – | -9.18% [at 86.2 µM]
